Source: PubChem BioAssay (NCATS)
Starred links: 1 amine or outer side, 2 acyl side, 3 side chain; linkers in the order of their positions; H or OH if unused. Positions of bridges follow the written chain, without caps; N, C: chain ends. Non-standard residues stand in square brackets, D forms with d. Residues, ends and D or L forms follow the SMILES beside them. Chains are numbered I, II in the order given. Actinocin(9to1) = Cc1c2oc3c(C)ccc(C(=O)[*:1])c3nc-2c(C(=O)[*:2])c(N)c1=O; NMeV = CN[CH](C(=O)O)C(C)C; Sar = CNCC(=O)O

experiment: qHTS profiling of the MIPE4 collection as inhibitors of Plasmodium falciparum (DD2) proliferation (AID 743345); conditions: P. falciparum Dd2 in erythrocytes, SYBR Green DNA, 72 h; at 28.5 µM (top of the series) unless noted
Source text: Plasmodium falciparum is a virulent malarial parasite that kills 1-2 million people worldwide each year. Transmitted by mosquitoes, the sporozoite form of the parasite enters the blood stream to infect hepatocytes, where they become merozoites that infect red blood cells (erythrocytes). Within erythrocytes, merozoites begin a […] cycle of growth and division, after which the parasite is released to infect new red blood cells. Gametocytes, which form within erythrocytes as well, circulate in the bloodstream and are ingested by the mosquito, thereby completing the life cycle. To profile malarial isolates for differential chemical responses and to identify inhibitors of malarial growth, an assay that measures P. falciparum growth and replication within erythrocytes was employed. This assay uses a DNA binding fluorescent dye (SYBR Green) to detect parasite DNA following cell lysis. Because mature erythrocytes lack DNA, only Plasmodium-derived DNA is detected.
The SYBR Green viability assay was adapted from a method described previously (Plouffe et al., 2008). For screening 3 ul culture medium was dispensed into 1536 well black clear bottom plates (Aurora Biotechnologies) using a Multidrop Combi (Thermo Fisher Scientific Inc.), 23 nL compounds in DMSO were added by a pin tool (Kalypsys), and 5 ul of erythrocytes infected with P. falciparum (0.3% parasitemia, 2.5% hematocrit final concentration) were added. The plates were incubated at 37 C in a humidified incubator in 5% CO2 for 72 h, and 2 ul lysis buffer (20 mM Tris HCl, 10 mM EDTA, 0.16% saponin, 1.6% triton X, 10X SYBR Green I supplied as 10,000X […] by Invitrogen) was added to each well. The plates were mixed for 25 sec with gentle shaking and incubated overnight at room temperature in the dark. The following morning, fluorescence intensity at 485(14) nm excitation and 535(25) nm emission wavelengths was measured on an EnVision (Perkin Elmer) plate reader. Plate reads were normalized relative to the control inhibitor (0.29 uM artemisinin) and vehicle (DMSO) wells present on each plate and then corrected by an algorithm using vehicle-only control plates at the beginning and end of the compound plate stack.

SMILES | parasite growth remaining, % of DMSO control (lower = more inhibition)
CC(Oc1ccc(O)cc1)(P(=O)(O)O)P(=O)(O)O | 101%
N#Cc1ccc(COC[C@H]2O[C@@H](n3c(NCc4ccc(Cl)c(Cl)c4)nc4c(N)ncnc43)[C@@H](O)[C@@H]2O)cc1 | 48.6%
CCC[C@H]1C[C@H](C(=O)N[C@@H]([C@@H]2O[C@@H](SC)[C@@H](O)[C@@H](O)[C@@H]2O)[C@H](C)Cl)N(C)C1 | 36%
C[C@H](O)[C@@H]1C(=O)N2C(C(=O)O)=C(S[C@@H]3CN[C@H](CNS(N)(=O)=O)C3)[C@@H](C)[C@@H]12 | 99.1%
CN[C@H]1[C@@H](O)[C@@H]2O[C@@H]3O[C@H](C)CC(=O)[C@]3(O)O[C@@H]2[C@@H](NC)[C@H]1O | 85.6%
CCC(C(=O)O)C1CCC(C)C(C(C)C(O)C(C)C(=O)C(CC)C2OC3(C=CC(O)[C@@]4(CC[C@](C)(C5CC[C@@](O)(CC)C(C)O5)O4)O3)C(C)CC2C)O1 (stereo not given in full) | 6.02%
CCOC(=O)N1CCN([N+]([O-])=NOc2ccc([N+](=O)[O-])cc2[N+](=O)[O-])CC1 | 83%
CC(C=CC=C(C)C=CC1=C(C)CCCC1(C)C)=CC=CC=C(C)C=CC=C(C)C=CC1=C(C)CCCC1(C)C | 92.7%
COc1ccc(C(C)=O)c(O)c1 | 98.8%
C=C[C@@H]1CN2CCC1C[C@H]2[C@H](O)c1ccnc2ccc(OC)cc12 (stereo not given in full) | 9.84%
Nc1nc2c(c(=O)[nH]1)N(C=O)[C@H](CNc1ccc(C(=O)N[C@@H](CCC(=O)O)C(=O)O)cc1)CN2 | 96.2%
CCCCCCCCc1ccc(CCC(N)(CO)CO)cc1 | 14.6%
C[C@@H](Oc1ccc2[nH]nc(C=Cc3cnn(CCO)c3)c2c1)c1c(Cl)cncc1Cl | 8.67%
CC(C)C[C@H](NC(=O)[C@@H](NC(=O)c1cccc(-c2ccccc2)n1)[C@@H](C)O)B(O)O | 8.79%
COc1ccc2cc([S+]([O-])Cc3ncc(C)c(OC)c3C)nc2c1 | 87.1%
Nc1nc(=O)n([C@H]2CSC(CO)O2)cc1F (stereo not given in full) | 99.2%
C=CC(=O)Nc1cccc(Nc2nc(NC3CCC(N(C)C)CC3)nc3c2ncn3C(C)C)c1 (stereo not given) | 15.3%
C#C[C@]1(O)CC[C@@H]2[C@@H]3CCc4cc(O)ccc4[C@H]3CC[C@@]21C | 90.7%
O=C(Nc1cc2cc[nH]c2cn1)c1ccccc1 | 88%
C=C1C(=O)O[C@H]2[C@@H]1CCC(C)=CCC[C@@]1(C)O[C@@H]21 | 75.8%

SMILES | parasite growth remaining, % of DMSO control (lower = more inhibition)
O=C(C=CC=Cc1ccc2c(c1)OCO2)N1CCCCC1 | 15.8%
CN(N=O)C(=O)N[C@H]1C(O)OC(CO)[C@@H](O)[C@H]1O (stereo not given in full) | 93.8%
C[C@@H]1CC[C@@]2(OC1)OC1CC3C4CC=C5CC(O)CCC5(C)C4CCC3(C)C1[C@@H]2C (stereo not given in full) | 97.8%
C[C@@H](Cc1cc2c(c(C(N)=O)c1)N(CCCO)CC2)NCCOc1ccccc1OCC(F)(F)F | 84%
Oc1ccc(-c2ccc(-c3cc(Nc4cccc(CNC5CC5)c4)n[nH]3)cc2)c(O)c1 | 13.4%
CN(C)CC(=O)N1CCC(c2ccc(NC(=O)c3ncc(C#N)[nH]3)c(C3=CCCCC3)c2)CC1 | 16.6%
Cc1c2oc3c(C)ccc(C(=O)NC4C(=O)NC(C(C)C)C(=O)N5CCCC5C(=O)N(C)CC(=O)N(C)C(C(C)C)C(=O)OC4C)c3nc-2c(C(=O)NC2C(=O)NC(C(C)C)C(=O)N3CCCC3C(=O)N(C)CC(=O)N(C)C(C(C)C)C(=O)OC2C)c(N)c1=O (stereo not given) (I: TVP[Sar][NMeV] / II: TVP[Sar][NMeV]; ester I:1-I:C, II:1-II:C; linker I:N-II:N via Actinocin(9to1); configuration not given here) | 3.9%
Cc1ccc2nc(NCCN)c3ncc(C)n3c2c1 | 41.2%
COc1cc2c(cc1O)CCC1C2CC[C@@]2(C)C1CC[C@@H]2O (stereo not given in full) | 94.6%
C[C@H](NCc1ccc2c(c1)nc(NC(=O)c1ccc(-c3cn[nH]c3)s1)n2CCc1ccccc1)C(C)(C)C | 4.87%
C=C1CCC2[C@](C)(CO)C(O)CC[C@]2(C)C1CC=C1C(=O)OCC1O (stereo not given in full) | 85.2% [at 57.5 µM]
Cc1onc(-c2ccccc2)c1C(=O)N[C@@H]1C(=O)N2[C@@H](C(=O)O)C(C)(C)S[C@@H]12 | 99.9%
O=C(Nc1nnc(-c2ccco2)o1)c1cc(-c2ccccc2)nc2ccccc12 | 94.4%
NC(=NCCCCCCN=C(N)N=C(N)Nc1ccc(Cl)cc1)N=C(N)Nc1ccc(Cl)cc1 | 6.46%
CON=C(C(=O)N[C@@H]1C(=O)N2C(C(=O)O)=C(CSC(=O)c3ccco3)CS[C@H]12)c1csc(N)n1 | 101%
CCn1c(=O)c2c(nc(C=Cc3ccc(OC)c(OC)c3)n2C)n(CC)c1=O | 83.4%
CC[C@H]1OC(=O)[C@H](C)[C@@H](O[C@H]2C[C@@](C)(OC)[C@@H](O)[C@H](C)O2)[C@H](C)[C@@H](O[C@@H]2O[C@H](C)C[C@H](N(C)C)[C@@H]2O)[C@](C)(OC)C[C@@H](C)C(=O)[C@H](C)[C@@H](O)[C@]1(C)O | 44.2%
CC(=CC(=O)Nc1ccccc1C(=O)O)c1ccc2ccccc2c1 | 110%
CCOC(=O)[C@@H](N)Cc1ccc(-c2cc(O[C@H](c3ccc(Cl)cc3-n3ccc(C)n3)C(F)(F)F)nc(N)n2)cc1 | 28.1%
CN[C@@H]1C[C@H]2O[C@@](C)([C@H]1OC)n1c3ccccc3c3c4c(c5c6ccccc6n2c5c31)C(=O)N[C@H]4O | 6.48%
